Screening results as filed in PubChem BioAssay.
CHT inh: human CHT choline transport inhibition; Q9GZV3; actives 0.86% (n = 310,000); B-score at 10 µM; CHT-expressing cells, membrane potential dye, choline response; stronger effect = lower value;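 active = B-score over 3 SD under the library average, and starting fluorescence ratio not unusually high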;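 note: choline stimulus applied at its EC90 after an EC20 pre-addition; B-score computed on integrated fluorescence ratio after choline addition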
Target sequence (Q9GZV3 whole entry, looked up): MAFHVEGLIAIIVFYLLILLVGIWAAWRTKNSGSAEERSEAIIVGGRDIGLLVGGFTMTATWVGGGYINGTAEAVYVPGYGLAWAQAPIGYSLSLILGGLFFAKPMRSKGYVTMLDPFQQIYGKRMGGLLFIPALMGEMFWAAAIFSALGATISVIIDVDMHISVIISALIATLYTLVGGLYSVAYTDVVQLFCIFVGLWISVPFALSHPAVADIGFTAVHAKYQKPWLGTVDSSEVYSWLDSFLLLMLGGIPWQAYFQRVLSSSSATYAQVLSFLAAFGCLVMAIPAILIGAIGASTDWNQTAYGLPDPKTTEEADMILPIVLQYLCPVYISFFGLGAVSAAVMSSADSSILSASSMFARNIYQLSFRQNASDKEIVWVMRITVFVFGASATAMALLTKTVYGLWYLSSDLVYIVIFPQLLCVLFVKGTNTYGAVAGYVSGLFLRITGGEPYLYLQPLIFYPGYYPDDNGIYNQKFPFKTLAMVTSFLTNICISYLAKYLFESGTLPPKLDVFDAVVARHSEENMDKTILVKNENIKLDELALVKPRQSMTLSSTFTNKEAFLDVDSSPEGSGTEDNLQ
Kir21 block: Kir2.1 (mouse) channel inhibition; AID 1672; actives 0.85% (n = 310,000); HEK293-Kir2.1, FluxOR thallium flux fluorescence; stronger effect = lower value; B-score at 10 µM;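 active = fluorescence ratio B-score at or below minus 3 SD of library scores, with starting-brightness B-score within 2 SD, cut at about -4.2 in these data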;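 note: channel flux triggered by added potassium and thallium sulfate stimulus; B-score of peak minus minimum fluorescence over baseline after thallium stimulus; more negative B-score means stronger Kir2.1 block with less thallium influx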
TAG inh: reduces triacylglycerol accumulation in H9c2 cells; inhibition, % at 12.5 µM; AID 651582; actives 0.66% (n = 230,000); Nile Red lipid (TAG) fluorescence; cells loaded with 200 µM oleic acid;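 active = pattern-corrected inhibition of lipid staining of at least 50% with the nuclear-stain viability signal not falling by more than 50%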;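 note: 0% = DMSO wells and 100% = triacsin C control wells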
CHT allo act: allosteric activators of human choline transporter CHT | CHT-expressing cells, membrane potential dye, choline EC20; stronger effect = higher value; LV-AA mutant CHT in HEK293 cells | B-score at 10 µM | actives 0.49% (n = 310,000);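 active = initial fluorescence not abnormally high and integrated response B-score, plate-corrected, over 3 SD above library mean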
CHT activ conf: human CHT activation, confirmatory screen. shares compounds with CHT allo act. activation, % at 10 µM. CHT-expressing cells, membrane potential dye fluorescence (FDSS); % of choline EC20–EC90 response window; HEK293 expressing CHT LV-AA mutant; choline added at its EC20. AID 504833. actives 91% (n = 2,500);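 active = primary screen active, with duplicate mean activation above negative control mean plus 3 SD, cut at about 11% in these data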
HEK293 MP dye: counter-screen for CHT activators: effect in parental HEK293 cells. actives 62% (n = 2,500). membrane potential dye fluorescence (FDSS); measured after EC20 choline addition. shares compounds with CHT allo act. ratio readout change at 10 µM, hits read low;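 active = duplicate-averaged ratio beyond 3 SD from buffer wells, up or down, though filed actives are nearly all decreases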
* = called active by the depositor. Only some compounds are listed: those with a hit (about 2% of all), similar ones and a draw of the others.

What do the screens show for `O=C1c2cccc3cccc(c23)C(=O)N1CC1CCN(CC(O)COCc2ccc3c(c2)OCO3)CC1` (configuration not stated)?
CHT inh: inactive; Kir21 block: -4.12; CHT allo act: inactive; CHT activ conf: 38.3*; HEK293 MP dye: -55.9*

How did Cc1cc2c(cc1C)[n+](C)cn2CC(O)COCc1ccccc1 (configuration not stated) do in these assays?
CHT inh: inactive; Kir21 block: 0.28; CHT allo act: inactive; CHT activ conf: 48.4*; HEK293 MP dye: -35.4*

What do the screens show for `Cc1cc(=O)n2c3ccccc3n(CC(O)CN3CCN(CCO)CC3)c2c1C#N` (configuration not stated)?
CHT inh: inactive; Kir21 block: -0.07; TAG inh: 17.6; CHT allo act: inactive; CHT activ conf: 46.1*; HEK293 MP dye: -33.7*

What do the screens show for `COc1ccc(CCNCc2ccc(OCc3ccc(Cl)nc3)c(OC)c2)cc1OC`?
CHT inh: inactive; Kir21 block: -0.68; TAG inh: 25.6; CHT allo act: 7.79*; CHT activ conf: 36.8*; HEK293 MP dye: inactive

Results for COc1ccccc1-c1cnc(C(O)c2ccc(C)cc2)[nH]1 (configuration not stated) ?
TAG inh: -7.8

How did Cc1ccc(-c2cc[n+](Cc3ccccc3)cc2)cc1 do in these assays?
CHT inh: inactive; Kir21 block: -2.67; TAG inh: -1.8; CHT allo act: 6.68*; CHT activ conf: 57.6*; HEK293 MP dye: -42.1*

How did O=C(NCCC1=CCCCC1)c1cc(-c2ccncc2)nc2ccccc12 do in these assays?
CHT inh: inactive; Kir21 block: 0.1; TAG inh: 10.6; CHT allo act: inactive

How did NCCCC[C@H]1CN=C(N)N1CCCCC1CCCCC1 do in these assays?
CHT inh: inactive; Kir21 block: 0.07; CHT allo act: 10.5*; CHT activ conf: 47.3*; HEK293 MP dye: -50.9*

Results for CS(=O)(=O)N1CCCC(C(=O)Nc2ccc(F)c(F)c2)C1 (configuration not stated) ?
TAG inh: 13.0

How did COc1ccccc1OCC(=O)Nc1ccc(C(=O)Nc2ccccc2C(=O)O)cc1 do in these assays?
TAG inh: -9.7

What do the screens show for `Cc1ccc2c(n1)sc1c(N)ncnc12`?
CHT inh: inactive; Kir21 block: 2.04; TAG inh: 11.4; CHT allo act: 8.32*; CHT activ conf: 53.2*; HEK293 MP dye: -32.4*

What do the screens show for `Cc1cc(NCCCN2CCOCC2)n2nc(C)c(-c3ccc(F)cc3)c2n1`?
CHT inh: inactive; Kir21 block: -0.42; TAG inh: 31.2; CHT allo act: inactive; CHT activ conf: 52.5*; HEK293 MP dye: -64.6*

What do the screens show for `COc1cccc(O)c1CN1CCC(Oc2ccc(C(=O)NCc3ccccn3)cc2)CC1`?
CHT inh: inactive; Kir21 block: -2.7; CHT allo act: inactive

Results for Nc1nc(N)nc(-c2cccc(Cl)c2Cl)n1 ?
CHT inh: inactive; TAG inh: 13.5; CHT allo act: inactive

Results for CC(=O)c1ccc(NC(=O)C2CC(=O)N(C(C)C)C2)cc1 (configuration not stated) ?
CHT inh: inactive; Kir21 block: -0.21; TAG inh: -6.6; CHT allo act: inactive

What do the screens show for `COc1ccccc1CNc1cc(CSc2ccc(Cl)cc2)nc(C)n1`?
CHT inh: inactive; Kir21 block: -2.18; TAG inh: -15.5; CHT allo act: inactive; CHT activ conf: 22.7*; HEK293 MP dye: inactive

Results for COc1ccc(N2CCN(C(c3ccc4ncccc4c3)c3nnnn3C(C)(C)C)CC2)cc1 (configuration not stated) ?
CHT inh: inactive; Kir21 block: -0.41; TAG inh: -8.1; CHT allo act: inactive

What do the screens show for `COc1ccc(-c2cc(C(=O)NNC(=O)c3csc(N4CCOCC4)n3)c3ccccc3n2)cc1OC`?
CHT inh: inactive; Kir21 block: -0.05; TAG inh: 19.6; CHT allo act: 7.29*; CHT activ conf: 10.6*; HEK293 MP dye: inactive

What do the screens show for `CCCCCCCCC1=NCCc2c1[nH]c1ccccc21`?
CHT inh: inactive; Kir21 block: -7.81*; CHT allo act: inactive; CHT activ conf: 48.4*; HEK293 MP dye: inactive

Results for CCCCC1CCC(C(=O)NC2CCS(=O)(=O)C2)CC1 (configuration not stated) ?
CHT inh: inactive; Kir21 block: 0.02; CHT allo act: inactive; CHT activ conf: 10.2*; HEK293 MP dye: inactive

What do the screens show for `O=C(NC1CCN(C(=O)NCc2ccccc2)CC1)c1cccc(F)c1`?
CHT inh: inactive; Kir21 block: -0.73; CHT allo act: inactive

What do the screens show for `COc1cc(CNCc2ccccn2)ccc1OCC(N)=O`?
CHT inh: inactive; Kir21 block: 2.09; CHT allo act: inactive

How did Cn1cnnc1SCC(=O)NCCC(c1ccccc1)c1ccccc1 do in these assays?
CHT inh: inactive; Kir21 block: -0.87; CHT allo act: inactive

How did Cc1ccc(C)c(NC(=S)NC(C)C(c2ccccc2)N2CCN(C)CC2)c1 (configuration not stated) do in these assays?
CHT inh: inactive; Kir21 block: -2.04; TAG inh: 11.4; CHT allo act: inactive

Results for Clc1ccc(-c2c[n+](Cc3ccc(Cl)cc3Cl)c3n2CCCCC3)cc1 ?
CHT inh: inactive; Kir21 block: -0.58; TAG inh: 10.5; CHT allo act: 28*; CHT activ conf: 66.5*; HEK293 MP dye: inactive

How did Cc1nc([N+](=O)[O-])c(N2CCN(Cc3ccccc3)CC2)n1Cc1ccccc1 do in these assays?
CHT inh: inactive; Kir21 block: -0.81; TAG inh: 10.6; CHT allo act: 7.37*; CHT activ conf: 32.8*; HEK293 MP dye: inactive

How did OCCNCc1cccc(-c2ccccc2)c1O do in these assays?
TAG inh: 2.6

How did O=C(Nc1ccnn1C1CCN(C/C=C/c2ccccc2)CC1)c1ccccc1Cl do in these assays?
CHT inh: inactive; Kir21 block: -1.36; TAG inh: -0.4; CHT allo act: inactive

How did COc1ccc(CCN(C)S(=O)(=O)c2ccc(Cl)nc2)cc1OC do in these assays?
CHT inh: inactive; Kir21 block: -0.78; TAG inh: 1.2; CHT allo act: inactive

What do the screens show for `CCC(NS(=O)(=O)c1cccs1)c1ccc(C)cc1` (configuration not stated)?
TAG inh: -6.5
